ALDH1A1 inh: ALDH1A1 (human) enzyme inhibition | Purified ALDH1A1, NADH fluorescence, propionaldehyde substrate | Potency, µM (titrated, usually from 75.3 µM), for the others: top-dose activity, negative = inhibition, usual class: inhibitors | 220,000 compounds, 7.3% hits | AID 1030;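 further: potency means the concentration at half of the fitted maximal effect; plate controls were no enzyme wells and a reference inhibitor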
Target sequence (P00352 whole entry, looked up): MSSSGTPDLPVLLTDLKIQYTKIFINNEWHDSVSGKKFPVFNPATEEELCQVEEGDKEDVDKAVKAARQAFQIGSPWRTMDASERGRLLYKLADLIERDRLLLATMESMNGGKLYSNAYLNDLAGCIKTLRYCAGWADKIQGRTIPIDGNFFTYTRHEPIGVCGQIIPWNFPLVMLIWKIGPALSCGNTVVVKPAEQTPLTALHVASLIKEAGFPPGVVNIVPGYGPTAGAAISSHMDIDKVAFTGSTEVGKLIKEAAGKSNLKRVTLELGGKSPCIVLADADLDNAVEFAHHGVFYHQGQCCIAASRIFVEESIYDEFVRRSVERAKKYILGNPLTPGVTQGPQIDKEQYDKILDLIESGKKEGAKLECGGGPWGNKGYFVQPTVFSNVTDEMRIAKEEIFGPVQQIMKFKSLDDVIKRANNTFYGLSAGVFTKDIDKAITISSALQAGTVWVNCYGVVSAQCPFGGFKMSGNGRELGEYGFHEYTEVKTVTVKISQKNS
HTT aggregate: reduces HttQ103-GFP aggregates in PC12 cells. 220,000 compounds, 1.1% hits. Potency, µM (doses to about 46.1 µM), inactives show at the highest dose activity change, negative = inhibition, actives largely listed as inhibitors. PC12 HttQ103-GFP aggregates, Acumen cytometry, 40 h. AID 1688; active means well fitted curve in the direction sought with a large enough effect; inconclusive means small, poorly fitted or top-dose-only effect, or another doubt; inactive means no such curve, though single readings can be large; an effect the other way counts as inactive or inconclusive; further: potency means the concentration at half of the fitted maximal effect; on the % scale 0 is the no-effect control and ±100 the full control effect; nearly all actives have a fitted effect of over 60% in size
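Aggregates are detected as GFP objects 1–25 µm with signal 6 STDEV over background in lysates of induced PC12 cells. These carry Huntingtin exon 1 with 103 glutamines fused to GFP under an ecdysone promoter; compounds titrated.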
PNC inhibitor: blocks assembly of the perinucleolar compartment. PC3M PTB-GFP, PNC prevalence imaging, 16 h; hits give low values. activity change (PNC), negative = inhibition, % at 10 µM. 140,000 compounds, 3.1% hits. AID 2417;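 active means readout at or below -70, meaning at least 70% loss of cells showing the perinucleolar compartment, a nuclear body marking cancer cells; inconclusive means readout between -30 and a set limit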;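 further: plate controls were DMSO wells for no effect and camptothecin positive control wells for full effect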
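Read-out is percentage of cells bearing a perinucleolar compartment, from automated 20x imaging of fixed, Hoechst-stained PC3M PTB-GFP cells. Cells were seeded 4 h, then exposed 16 h to compound (23 nl of library stock) in duplicate plates.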
GoLoco inh red: blocks human Gai1 binding to RGS12 GoLoco peptide, red readout; P63096; Gai1:RGS12 GoLoco peptide FP, rhodamine, 10 min; Potency, µM (titrated, usually from 61.6 µM), inactives show top-dose activity, negative = inhibition, hits mostly inhibitors; 230,000 compounds, 0.44% hits; AID 880; active means well fitted inhibition curve with a large enough effect, not every such curve was filed as active; inactive means no such curve, though single readings can be large or run the other way; further: potency means the concentration at half of the fitted maximal effect; on the % scale 0 is the no-effect control and ±100 the full control effect; nearly all actives have a fitted effect of over 30% in size
HTT cytoprotect: protects HTT-Q103 PC12 cells, measured by ATP. PC12 HTT-Q103 induced, cytoprotection, ATP luminescence, 40 h. Potency, µM (highest dose often 56.4 µM), for inactives: cytoprotection (ATP increase), most hits filed as activators. 230,000 compounds, 0.14% hits. AID 1471; active means well fitted curve in the direction sought with a large enough effect; inconclusive means small, poorly fitted or top-dose-only effect, or another doubt; inactive means no such curve, though single readings can be large; an effect the other way counts as inactive or inconclusive; further: potency means the concentration at half of the fitted maximal effect; % of control where 0% means no effect; nearly all actives have a fitted effect of over 45% in size
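Compounds were screened for protection of PC12 cells against cell death after tebufenozide induction (100 nM final) of mutant Huntingtin exon 1 (Q103) fused to GFP.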
HPGD inh: HPGD (human) dehydrogenase inhibition | P15428 | purified HPGD, NADH fluorescence kinetic, PGE2 substrate | Potency, µM, for inactives: top-dose activity change, negative = inhibition, actives largely listed as inhibitors | 150,000 compounds, 4.3% hits | AID 894; further: potency means the concentration at half of the fitted maximal effect; on the % scale 0 is the no-effect control and ±100 the full control effect
Target sequence (P15428 whole entry, looked up): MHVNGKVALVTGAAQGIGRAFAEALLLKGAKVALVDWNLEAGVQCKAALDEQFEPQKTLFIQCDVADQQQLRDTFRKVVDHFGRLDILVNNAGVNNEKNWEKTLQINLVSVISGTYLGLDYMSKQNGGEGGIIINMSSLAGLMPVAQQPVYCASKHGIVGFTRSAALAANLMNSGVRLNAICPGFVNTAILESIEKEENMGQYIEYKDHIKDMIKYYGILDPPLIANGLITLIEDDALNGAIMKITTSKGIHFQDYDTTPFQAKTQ
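20 nM HPGD preincubated 15 min at room temperature with compound in 50 mM Tris-HCl pH 8, 0.01% Tween 20. Started with 1 mM NAD+ and 30 uM prostaglandin E2; NADH fluorescence (360/450 nm) read 5 times over 30-s intervals, last minus first.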
* marks the source's active call; other numbers are inactive results; ? = inconclusive; / = not tested or not shown; [ ] = dose if it differs, or a comment. Shown are actives, neighbours in structure and some others; about 11% of the full set was active somewhere. Unless noted, the call rests on the fitted dose curve; in most records, active means well fitted inhibition curve with a large enough effect (not every such curve was filed as active); inconclusive means small, poorly fitted or top-dose-only effect, or another doubt; inactive means no such curve, though single readings can be large or run the other way.

SMILES	ALDH1A1 inh	HTT aggregate	PNC inhibitor	GoLoco inh red	HTT cytoprotect	HPGD inh
CCCCNC(=S)Nc1cc([N+](=O)[O-])ccc1C	0%	18%	1	3%	3%[10 µM]	14µM*
O=C1CCN(N=Nc2cccc(Cl)c2)N1	20µM*	8%	-23	-3%	-6%	?
COc1ccc(C(CC(=O)N2CCCCC2)C(C)C)cc1 (stereo not given)	-3%	2%[9.22 µM]	/	5%	-7%[10 µM]	/
O=C1C=CC(=Nc2cccc3c(N=C4C=CC(=O)O4)cccc23)O1	?	/	/	-35%[14.2 µM]	4%[10 µM]	?
CN1c2ccccc2C(C)(C)C12CC(CCl)=NO2 (stereo not given)	?	10%	27	8%	-47%	-28%
CN(C)c1ccc(NS(=O)(=O)c2ccc(-c3csnn3)cc2)cc1	8.9µM*	3%[9.22 µM]	/	-19%	-32%[10 µM]	/
CC(=O)NC(Cc1ccc(C(C)C)cc1)C(=O)NC1CCN(C(=O)c2cccc(C)c2)CC1 (stereo not given)	25µM*	9%[9.22 µM]	/	4%	26%[10 µM]	/
O=C(NC1CCCCC1)C1CCN(c2cnccn2)CC1	15%	-2%	-95*	-1%	2%[10 µM]	-11%
Cc1cc(NC(=O)c2cccc(S(=O)(=O)N3CCCC3)c2)no1	35µM*	-15%	?	4%	-18%[0.074 µM]	-16%
O=C(O)C1C2C=CC(C2)C1C(=O)NCc1ccco1 (stereo not given)	0%	8%	/	10%	-24%	/
COC(=O)C/C=C1\c2ccccc2C(OC)C1C (stereo not given)	-3%[13.5 µM]	/	/	/	-6%[10 µM]	/
O=C(c1ccc(F)cc1)N1CCC(c2ccccc2)C1 (stereo not given)	-2%	-12%[9.22 µM]	/	-10%	5%[10 µM]	/
CC(/C=N/NC(=O)c1c(Br)cnn1C)=C\c1ccccc1	0%	-4%	?	-4%	2%[10 µM]	-18%
O=C1SCC(c2ccccc2)=NN1Cc1ccccc1	?	21%	-7	-1%	6%[10 µM]	-21%
COC(=O)CCC(=O)Nc1sc2c(c1C#N)CCCC2	11µM*	-7%	?	/	15%[10 µM]	/
CCOC(=O)c1c(NC(=O)CSc2ncn[nH]2)sc(C)c1C	25µM*	-18%	?	16%	7%[10 µM]	-14%
CCC1Oc2ccc(C)cc2N(CC(=O)N(Cc2cccnc2)Cc2ccc(C)o2)C1=O (stereo not given)	3.2µM*	?	-11	-27%	-17%[10 µM]	28µM*
COC(=O)CN1C(=O)N/C(=C/c2cc(OC)c(OC)cc2C)C1=O	?	-3%[9.22 µM]	/	8%	3%[10 µM]	/
O=S(=O)(c1ccc2c(c1)OCCO2)N1CCC(c2nc3ccccc3[nH]2)CC1	6%	-9%	4	7%	-23%[10 µM]	0%
CCn1c(CNc2ccc(C)cc2C)nnc1SCC(=O)N1CCCc2ccccc21	7.1µM*	-5%	-14	-18%	-74%[10 µM]	-11%
O=C(CCC1CCCC1)NCc1cccs1	-12%	-3%	68	2%	-20%	-27%
CCOc1ccc(NC(=O)Cc2ccccc2)cc1	2%	17%	21	24%	/	13µM*
O=c1c2c3c(sc2nc2n1CCCCC2)CCCC3	35µM*	1%	-17	5%	-15%	?
CC1(C)CC[C@]2(C(=O)O)CC[C@]3(C)C(=CCC4[C@@]5(C)CC[C@H](O)C(C)(C)C5[C@H](O)C[C@]43C)C2C1 (stereo not given in full)	0%	/	/	7%	27%[1.9 µM]	-3%
Cc1ccc(/C=N/NC(=O)Cc2cccn2C)s1	3%	-7%	20	75%	3%[10 µM]	7.1µM*
SMILES	ALDH1A1 inh	HTT aggregate	PNC inhibitor	GoLoco inh red	HTT cytoprotect	HPGD inh
O=C(c1ccc(S(=O)(=O)c2cccc(Cl)c2)c([N+](=O)[O-])c1)N1CCN(c2ccccn2)CC1	-4%	11µM*	/	3%	-205%	/
COC(=O)CN1C(=O)S/C(=C/c2ccc(N3CCCCC3)o2)C1=O	0.28µM*	?	8	203%	-32%	-11%
O=Cc1ccc(OC(=O)c2cccnc2)cc1	5µM*	7%	/	-5%	-14%[10 µM]	/
COc1ccc(S(=O)(=O)NCCc2nnc3ccc(SCc4cccnc4)nn23)cc1	-12%	-3%	/	6%	-17%	/
Cc1nnc(NC(=O)c2ccc3ccccc3n2)s1	-4%	12%	/	14%	-33%	/
CN(C)c1ccc(C=Nc2cnn(C)c2C(N)=O)cc1	3.5µM*	-9%	7	-5%	0%	-29%
Cc1cc(=O)[nH]c(N2CCOCC2)n1	9%	/	/	17%	/	/
O=C(Nc1ccccc1)[C@@]12C[C@@H]1/C(=N/O)c1ccccc1O2	-3%	/	/	0%	0%	-22%
Cc1sc2nc(SCC(=O)N3CCCCC3)[nH]c(=O)c2c1C	?	-6%	-18	20%	-18%[1.9 µM]	16µM*
Cc1c(C(=O)C(=O)NCc2ccco2)c2ccccc2n1C	-1%	-11%	/	-1%	1%	/
CCOC(=O)C1CCN(c2c(NCc3ccc(C(=O)NC(C)CC)cc3)c(=O)c2=O)CC1 (stereo not given)	?	-17%	5	0%	-11%	5µM*
c1cncc(-c2cc(-n3ccnc3)ncn2)c1	-12%	/	/	-1%	10%	/
C#CCCCO/N=C1/C[C@@H](O)[C@@H](O)[C@@H]2[C@@H]3C(=O)N([C@@H](C)c4ccccc4)C(=O)[C@H]3CC[C@@H]12	8%[13.5 µM]	/	/	/	?	/
COc1ccc(C(=O)NNC(=S)NC(=O)c2ccco2)cc1	-6%	20µM*	-17	10%	-46%	-13%
CCOc1ccc(/C=C2/SC(=O)NC2=S)cc1	?	-21%	-21	15%	-21%[10 µM]	13µM*
CCCCN(C(=O)CSc1nnc(Nc2ccccc2)s1)c1c(N)n(CCC)c(=O)[nH]c1=O	-10%	13%	/	3%	-128%	/
Cc1ccc(Nc2c(-c3ccc(N4CCOCC4)cc3)nc3ncccn23)cc1C	17%	5%	-102*	4%	/	60%
CCOC(=O)c1cc(-c2cccc([N+](=O)[O-])c2)nc2[nH]c(=O)[nH]c(=O)c12	14µM*	4%	/	27%	?	/
CCC[C@@H]1C[C@@H](C(=O)N[C@@H]([C@H]2O[C@H](SC)[C@H](O)[C@@H](O)[C@H]2O)[C@@H](C)O)N(C)C1	6%	12%	/	4%	?	-6%
CC1CCCC(C)N1/N=C/c1ccc(C#N)cc1 (stereo not given)	?	5%	/	10%	-26%	/
O=C1C(NS(=O)(=O)c2cccs2)=C(N2CCN(c3ccccc3)CC2)C(=O)c2ccccc21	3.5µM*	14%	?	-5%	-4%	-25%

From PubChem
